Activity calls are given as the source filed them. Calls come from the whole dose curve.

The test can be described thus: Cell Proliferation Assay Versus the ED40515 IL2 Independent ATL cell lines (AID 1053194). The conditions noted are these: ED40515 IL2-independent ATL cells. From the text: Adult T-cell leukemia (ATL) develops in individuals infected with human T-cell lymphotropic virus-1 (HTLV-1). Clinically, ATL is subclassified into four subtypes: smoldering, chronic, lymphomatous, and acute. Two autocrine loops (IL-2/IL-2Ralpha and IL-15/IL-15Ralpha) and one paracrine stimulation loop that involves IL-9 expression by ATL cells and IL-9Ralpha expression on monocytes are required to maintain viability and proliferation in the smoldering and chronic forms of the disease. These assays examined the differential response profiles for the MIPE library of approved and investigational drugs versus an IL2 dependent and independent matched ATL cell line, with the current submission examining the differential response profiles for drugs on an IL2 independent matched ATL cell line
Plate log growing ED40515 -IL2 cells: 1000cells/ well in 5uL phenol red free RPMI +5% FBS +1x p/s, Glutamine using 1536 well white griener tissue culture plates and multidrop cassette acoustic dispensing Columns 1 and 3 DMSO Columns 2 and 4, 9.2 uM Bortezomib Incubate 48 hours for celltiter glo 37C with 5%CO2 and 95% humidity with low evaporation lids Dispense 3 uL per well of cell titer glo with multidrop Incubate for 15 minutes at RT Read on VL/2 using Luminesence Wheel (Filter A)
Turning to `CNC(=O)N1N=C(c2ccc(N)cc2)c2cc3c(cc2CC1C)OCO3` (stereo not drawn), the Potency was 2.96 µM (active).
`CS(=O)c1ccc(-c2nc(-c3ccc(F)cc3)c(-c3ccncc3)[nH]2)cc1` (stereo not drawn): the Potency was 29.6 µM (active).
For `CC(O)(CS(=O)(=O)c1ccc(F)cc1)C(=O)Nc1ccc(C#N)c(C(F)(F)F)c1` (stereo not drawn), the Potency is 18.7 µM (active).
Take `Cc1cc(SCc2sc(-c3ccc(C(F)(F)F)c(F)c3)nc2C)ccc1OCC(=O)O`: the Potency was 26.4 µM (active).
Consider `Cc1sc2c(c1C)C(c1ccc(Cl)cc1)=N[C@@H](CC(=O)OC(C)(C)C)c1nnc(C)n1-2`, for which the Potency was 0.0833 µM (active).
For the compound `COC1(CS(=O)c2ccccc2)CCN(CCc2c[nH]c3ccc(F)cc23)CC1` (stereo not drawn), the Potency was 23.5 µM (active).
On to `CO[C@@H](C(=O)N1Cc2[nH]nc(NC(=O)c3ccc(N4CCN(C)CC4)cc3)c2C1)c1ccccc1`, for which the Potency is 7.43 µM (active).
On to `COC[C@H]1OC(=O)c2coc3c2[C@@]1(C)C1=C(C3=O)C2CCC(=O)[C@@]2(C)C[C@H]1OC(C)=O` (stereo partly drawn), for which the Potency is 14.8 µM (active).
As for `Cn1c(CCCC(=O)O)nc2cc(N(CCCl)CCCl)ccc21`, the Potency is 18.7 µM (active).
Regarding `O=C(O)C(=O)c1cn(Cc2ccccc2)c2ccc(-c3ccc(OC(F)(F)F)cc3)cc12`, the Potency is 20.9 µM (active).
Next, `Cn1cc(C2=C(c3cn(C4CCN(Cc5ccccn5)CC4)c4ccccc34)C(=O)NC2=O)c2ccccc21`: 13.2 µM (active); `CN(C)CCN(C)CCc1ccc(Cl)c(Cl)c1`: 16.6 µM (active).
For `C[C@]12CCC(=O)C(O)=C1CC[C@@H]1[C@@H]2CC[C@]2(C)C(=O)CC[C@@H]12`, the Potency is 26.4 µM (active).

These data come from PubChem BioAssay (NCATS).
